# Experimental data as given in PubChem BioAssay (NCI).
# The panel holds about 79,000 compounds, 15% with a hit somewhere; the sample as a whole holds those more often. Values without a mark were called inactive. Active and inactive are the calls of the source. No stated cut-off is given here; in the data, active means growth inhibition above about 70%; inactive means the rest.
# Assays:
# [1] = NCI Yeast Anticancer Drug Screen. Data for the rad52 strain (AID 147);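 further: 0% = growth of vehicle-treated control cultures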; conditions: S. cerevisiae rad52 mutant growth inhibition, active compounds read high
# Summary of the method: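 Yeast strain carrying a DNA damage repair alteration was exposed to test compounds. Growth inhibition was measured relative to vehicle-treated controls.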
# [2] = NCI Yeast Anticancer Drug Screen. Data for the wt1 strain (AID 149);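 further: 0% = growth of vehicle-treated wt1 cultures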; conditions: S. cerevisiae wt1 strain (SPY 50644) growth inhibition, active compounds read high
# Summary of the method: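 wt1 yeast, compound-treated; % growth inhibition vs vehicle control.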
# [3] = NCI Yeast Anticancer Drug Screen. Data for the rad50EPP+ strain (AID 151);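 further: 0% = growth of vehicle-treated control cultures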; conditions: S. cerevisiae rad50 mutant strain, active compounds read high
# Summary of the method: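 Yeast strain carrying rad50 alteration (rad50EPP+) exposed to compounds; growth inhibition measured relative to vehicle-treated controls.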
# [4] = NCI Yeast Anticancer Drug Screen. Data for the mgt1 strain (AID 153); conditions: S. cerevisiae mgt1 mutant growth inhibition, active compounds read high
# Summary of the method: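 Yeast mgt1 strain (DNA repair/cell-cycle alteration panel) exposed to compounds; growth inhibition measured relative to vehicle-treated controls.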
# [5] = NCI Yeast Anticancer Drug Screen. Data for the rad50 strain (AID 155);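 further: 0% = growth of vehicle-only cultures of the same strain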; conditions: S. cerevisiae rad50 strain growth inhibition, active compounds read high
# Summary of the method: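 Genetically altered yeast (DNA repair pathway); compound treatment; growth inhibition vs vehicle ctrl.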
# [6] = NCI Yeast Anticancer Drug Screen. Data for the mec2-1 strain (AID 157); conditions: S. cerevisiae mec2-1 strain, active compounds read high
# Summary of the method: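 mec2-1 yeast strain, carrying an alteration in DNA damage repair or cell cycle control, was exposed to compounds; growth inhibition was measured relative to vehicle-treated controls.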
# [7] = NCI Yeast Anticancer Drug Screen. Data for the rad14 strain (AID 159);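 further: 0% = growth of vehicle-treated control cultures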; conditions: S. cerevisiae rad14 strain growth inhibition, active compounds read high
# Summary of the method: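 Test compounds were applied to a repair-deficient yeast strain. Its growth was then compared with that of cultures given vehicle alone, and inhibition was expressed relative to those controls.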
# [8] = NCI Yeast Anticancer Drug Screen. Data for the sgs1 mgt1 strain (AID 161);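 further: 0% = growth of cultures given vehicle only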; conditions: S. cerevisiae sgs1 mgt1 strain, active compounds read high
# Summary of the method: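 Percent growth inhibition was derived by comparing compound-exposed mutant yeast with vehicle-exposed cultures. The strain carries alterations in DNA damage repair.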
# [9] = NCI Yeast Anticancer Drug Screen. Data for the CLN2oe strain (AID 163);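 further: 0% = growth of vehicle-only control cultures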; conditions: S. cerevisiae CLN2oe strain, active compounds read high
# Summary of the method: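 Yeast cells carrying a defined cell-cycle control alteration were exposed to test compounds. Growth inhibition was scored against vehicle-treated control cultures.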
# [10] = NCI Yeast Anticancer Drug Screen. Data for the cln2 rad14 strain (AID 165);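 further: 0% = growth equal to vehicle treated cultures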; conditions: S. cerevisiae cln2 rad14 strain, active compounds read high
# Summary of the method: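 Yeast carrying cln2 and rad14 alterations (cell cycle control and DNA damage repair) were exposed to compounds. Growth inhibition was measured against vehicle-treated controls.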
# [11] = NCI Yeast Anticancer Drug Screen. Data for the bub3 strain (AID 167); conditions: S. cerevisiae bub3 mutant strain, active compounds read high
# Summary of the method: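 Yeast carrying a defined mutation is treated with each compound, and growth is compared with that of vehicle-exposed cells to give inhibition.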
# [12] = NCI Yeast Anticancer Drug Screen. Data for the mlh1 strain (AID 171);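 further: 0% = growth of vehicle-treated control cultures of the same strain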; conditions: S. cerevisiae mlh1 strain growth inhibition, active compounds read high
# Summary of the method: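 Yeast carrying a defined genetic alteration in DNA damage repair or cell cycle control were exposed to test compounds. Growth inhibition was measured relative to vehicle-treated controls.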
# [13] = NCI Yeast Anticancer Drug Screen. Data for the sgs1 strain (AID 173);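 further: 0% = growth of vehicle-only control cultures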; conditions: S. cerevisiae sgs1 mutant, active compounds read high
# Summary of the method: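 Yeast mutant strains carrying defined defects in DNA damage repair or cell cycle control were exposed to test compounds. Growth inhibition was scored against vehicle-treated controls.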
# [14] = NCI Yeast Anticancer Drug Screen. Data for the mlh1 rad18 strain (AID 175); conditions: S. cerevisiae mlh1 rad18 strain growth inhibition, active compounds read high
# Summary of the method: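 Growth inhibition of the yeast strain was measured after compound exposure and expressed relative to vehicle-treated controls. The strain carries defined defects in DNA damage repair.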
# [15] = NCI Yeast Anticancer Drug Screen. Data for the rad18 strain (AID 177); conditions: S. cerevisiae rad18 mutant growth inhibition, active compounds read high
# Summary of the method: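 Yeast carrying a defined DNA damage repair alteration were exposed to compounds. Growth inhibition was expressed relative to vehicle-treated controls.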
# [16] = at 5.0 µM (retest, dose inferred, filed as 0.5)
# [17] = at 50.0 µM (retest, dose inferred, filed as 5.0)
smiles,measurement,setting,value
CCC(C)(c1ccc(O)c(C)c1)c1ccc(O)c(C)c1,growth inhibition,[1]; at 1.2 µM,-36%
same,growth inhibition,[1]; at 3.7 µM,-19%
same,growth inhibition,[1]; at 11.0 µM,42%
same,growth inhibition,[1]; at 33.0 µM,98% (active)
same,growth inhibition,[1]; at 100.0 µM,98% (active)
same,growth inhibition,[2]; at 1.2 µM,-17%
same,growth inhibition,[2]; at 3.7 µM,-23%
same,growth inhibition,[2]; at 11.0 µM,29%
same,growth inhibition,[2]; at 33.0 µM,98% (active)
same,growth inhibition,[2]; at 100.0 µM,99% (active)
same,growth inhibition,[3]; at 1.2 µM,-31%
same,growth inhibition,[3]; at 3.7 µM,-38%
same,growth inhibition,[3]; at 11.0 µM,-43%
same,growth inhibition,[3]; at 33.0 µM,-41%
same,growth inhibition,[3]; at 100.0 µM,12%
same,growth inhibition,[4]; at 1.2 µM,-49%
same,growth inhibition,[4]; at 3.7 µM,-39%
same,growth inhibition,[4]; at 11.0 µM,14%
same,growth inhibition,[4]; at 33.0 µM,97% (active)
same,growth inhibition,[4]; at 100.0 µM,99% (active)
same,growth inhibition,[5]; at 1.2 µM,-30%
same,growth inhibition,[5]; at 3.7 µM,-28%
same,growth inhibition,[5]; [16],40%
same,growth inhibition,[5]; at 11.0 µM,52%
same,growth inhibition,[5]; at 33.0 µM,97% (active)
same,growth inhibition,[5]; [17],87% (active)
same,growth inhibition,[5]; at 50.0 µM,92% (active)
same,growth inhibition,[5]; at 100.0 µM,97% (active)
same,growth inhibition,[6]; at 1.2 µM,-66%
same,growth inhibition,[6]; at 3.7 µM,-45%
same,growth inhibition,[6]; [16],42%
same,growth inhibition,[6]; at 11.0 µM,43%
same,growth inhibition,[6]; at 33.0 µM,98% (active)
same,growth inhibition,[6]; [17],90% (active)
same,growth inhibition,[6]; at 50.0 µM,93.3% (active)
same,growth inhibition,[6]; at 100.0 µM,98% (active)
same,growth inhibition,[7]; at 1.2 µM,-38%
same,growth inhibition,[7]; at 3.7 µM,-43%
same,growth inhibition,[7]; at 11.0 µM,15%
same,growth inhibition,[7]; at 33.0 µM,98% (active)
same,growth inhibition,[7]; at 100.0 µM,98% (active)
same,growth inhibition,[8]; [16],-3%
same,growth inhibition,[8]; [17],98% (active)
same,growth inhibition,[8]; at 50.0 µM,93.8% (active)
same,growth inhibition,[9]; at 1.2 µM,-36%
same,growth inhibition,[9]; at 3.7 µM,-28%
same,growth inhibition,[9]; at 11.0 µM,45%
same,growth inhibition,[9]; at 33.0 µM,97% (active)
same,growth inhibition,[9]; at 100.0 µM,98% (active)
same,growth inhibition,[10]; [16],81% (active)
same,growth inhibition,[10]; [17],100% (active)
same,growth inhibition,[10]; at 50.0 µM,92.7% (active)
same,growth inhibition,[11]; at 1.2 µM,-27%
same,growth inhibition,[11]; at 3.7 µM,-13%
same,growth inhibition,[11]; [16],13%
same,growth inhibition,[11]; at 11.0 µM,47%
same,growth inhibition,[11]; at 33.0 µM,97% (active)
same,growth inhibition,[11]; [17],99% (active)
same,growth inhibition,[11]; at 50.0 µM,92.2% (active)
same,growth inhibition,[11]; at 100.0 µM,98% (active)
same,growth inhibition,[12]; at 1.2 µM,-45%
same,growth inhibition,[12]; at 3.7 µM,-43%
same,growth inhibition,[12]; at 11.0 µM,42%
same,growth inhibition,[12]; at 33.0 µM,91% (active)
same,growth inhibition,[12]; at 100.0 µM,98% (active)
same,growth inhibition,[13]; at 1.2 µM,-32%
same,growth inhibition,[13]; at 3.7 µM,-25%
same,growth inhibition,[13]; at 11.0 µM,39%
same,growth inhibition,[13]; at 33.0 µM,97% (active)
same,growth inhibition,[13]; at 100.0 µM,98% (active)
same,growth inhibition,[14]; [16],30%
same,growth inhibition,[14]; [17],91% (active)
same,growth inhibition,[14]; at 50.0 µM,92.2% (active)
same,growth inhibition,[15]; at 1.2 µM,-55%
same,growth inhibition,[15]; at 3.7 µM,-38%
same,growth inhibition,[15]; at 11.0 µM,30%
same,growth inhibition,[15]; at 33.0 µM,97% (active)
same,growth inhibition,[15]; at 100.0 µM,98% (active)
